Test results as given in PubChem BioAssay (NCATS).
Inconclusive results are not listed. The source made the active and inactive calls. Calls come from the whole dose curve; as a rule, active = well fitted curve in the direction sought with a large enough effect; inconclusive = small, poorly fitted or top-dose-only effect, or another doubt; inactive = no such curve, though single readings can be large; an effect the other way counts as inactive or inconclusive.

Columns and labels:
[1] = qHTS of pediatric cancer cell lines to identify multiple opportunities for drug repurposing: Primary screen for SK-N-MC cells (AID 1347093); settings: SK-N-MC viability, CellTiter-Glo luminescence, 48 h; series mostly up to 46 µM
Procedure, shortened: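 Metabolically active cells were quantified by ATP-dependent luminescence (CellTiter-Glo, 15 min at room temperature) following 48 h treatment. Cells had been plated at 500-1,000 per well and settled for 5 h beforehand.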

[2] = qHTS of pediatric cancer cell lines to identify multiple opportunities for drug repurposing: Primary screen for Saos-2 cells (AID 1347097); settings: Saos-2 viability, CellTiter-Glo ATP luminescence, 48 h; series mostly up to 46 µM; note: nearly all actives have a fitted effect of over 40% in size
Procedure, shortened: (§1)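 CRCs from 8- or 11-point titrations (lowest final 0.59 nM NPC, 0.78 nM MIPE). Cell viability: CellTiter-Glo after 48 h incubation, 15 min room-temperature development, luminescence imaging.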

[3] = qHTS of pediatric cancer cell lines to identify multiple opportunities for drug repurposing: Primary screen for SK-N-SH cells (AID 1347098); settings: SK-N-SH viability, CellTiter-Glo luminescence, 48 h; series mostly up to 57 µM; note: nearly all actives have a fitted effect of over 65% in size
Procedure, shortened: (§2)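 Cells (500-1,000/well) rested 5 h, then received compounds for 48 h; metabolically active cells were measured by CellTiter-Glo luminescence. Final concentrations spanned up to 46 µM (MIPE, 11-point) or 0.59 nM-46 µM (NPC, 8-point) in primary screens, 11-point in follow-ups.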

[4] = qHTS of pediatric cancer cell lines to identify multiple opportunities for drug repurposing: Primary screen for LAN-5 cells (AID 1347100); settings: LAN-5 neuroblastoma viability, CellTiter-Glo luminescence, 48 h; series mostly up to 46 µM
Procedure, shortened: as §2

[5] = qHTS of pediatric cancer cell lines to identify multiple opportunities for drug repurposing: Primary screen for BT-37 cells (AID 1347094); settings: BT-37 viability, CellTiter-Glo luminescence, 48 h; series mostly up to 57.3 µM
Procedure, shortened: as §1

[6] = qHTS of pediatric cancer cell lines to identify multiple opportunities for drug repurposing: Primary screen for NB-EBc1 cells (AID 1347095); settings: NB-EBc1 neuroblastoma viability, CellTiter-Glo luminescence, 48 h; series mostly up to 46 µM
Procedure, shortened: as §1

[7] = qHTS of pediatric cancer cell lines to identify multiple opportunities for drug repurposing: Primary screen for U-2 OS cells (AID 1347096); settings: U-2 OS viability, CellTiter-Glo luminescence, 48 h; series mostly up to 46 µM; note: nearly all actives have a fitted effect of over 50% in size
Procedure, shortened: as §2

[8] = qHTS of pediatric cancer cell lines to identify multiple opportunities for drug repurposing: Primary screen for NB1643 cells (AID 1347099); settings: NB1643 neuroblastoma viability, CellTiter-Glo luminescence, 48 h; series mostly up to 46 µM; note: nearly all actives have a fitted effect of over 50% in size
Procedure, shortened: as §1

[9] = qHTS of pediatric cancer cell lines to identify multiple opportunities for drug repurposing: Primary screen for BT-12 cells (AID 1347101); settings: BT-12 viability, CellTiter-Glo luminescence, 48 h; series mostly up to 57.3 µM; note: nearly all actives have a fitted effect of over 25% in size
Procedure, shortened: as §2

Measured: Potency
Potency is the fitted concentration of half-maximal effect.

Cc1cc(C(=O)NOCCO)c(Nc2ccc(I)cc2F)n(C)c1=O
active: [1] 0.662 µM | [3] 2.15 µM
inactive: [2]

COC(=O)C1C2CC3c4[nH]c5cc(OC)ccc5c4CCN3CC2CC(OC(=O)c2cc(OC)c(OC)c(OC)c2)C1OC (stereo not given)
active: [1] 3.72 µM | [2] 18.7 µM
inactive: [4]

NC[C@H]1O[C@H](O[C@H]2[C@@H](O)[C@@H](O[C@H]3O[C@H](CO)[C@@H](O)[C@H](N)[C@@H]3O)[C@H](N)C[C@@H]2N)[C@H](N)C[C@H]1O
inactive: [5] | [6] | [7] | [2] | [3] | [8] | [4] | [9]

C#Cc1cccc(Nc2ncnc3cc(OCCOC)c(OCCO)cc23)c1
active: [5] 6.85 µM | [6] 5.26 µM | [2] 5.9 µM | [3] 3.83 µM | [8] 1.87 µM | [4] 0.264 µM | [9] 13.7 µM

Cc1noc(-c2ccc(CSCCC(=O)O)cc2)c1NC(=O)OC(C)c1ccccc1Cl (stereo not given)
inactive: [5] | [6] | [7] | [2] | [3] | [4] | [9]

CCN(CC)Cc1ccc2cc(COC(=O)Nc3ccc(C(=O)NO)cc3)ccc2c1
active: [5] 1.93 µM | [6] 0.833 µM | [7] 3.72 µM | [2] 0.935 µM | [3] 1.52 µM | [8] 1.18 µM | [4] 0.526 µM

C=CC(=O)Nc1cccc(Nc2nc(NC3CCC(N(C)C)CC3)nc3c2ncn3C(C)C)c1 (stereo not given)
active: [5] 0.0968 µM | [2] 0.833 µM | [3] 0.136 µM | [8] 0.0332 µM | [4] 0.0148 µM | [9] 0.0385 µM

CCN(C(=O)c1c(O)c2c(Cl)cccc2n(C)c1=O)c1ccccc1
active: [5] 21.7 µM
inactive: [7] | [3] | [4]

Cc1cnc(NC(=O)Nc2cc(Br)c(C)cc2OC[C@@H]2CNCCO2)cn1
inactive: [3] | [9]
active: [1] 0.166 µM | [6] 1.05 µM

CC(C)(O)CC[C@@H](O)[C@](C)(O)[C@H]1CC[C@@]2(O)C3=CC(=O)[C@@H]4C[C@@H](O)[C@@H](O)C[C@]4(C)[C@@H]3CC[C@]12C
inactive: [5] | [6] | [7] | [2] | [4] | [9]

Nc1ncn([C@@H]2O[C@H](CO)[C@@H](O)[C@@H]2O)c(=O)n1
active: [5] 10.9 µM | [6] 16.6 µM | [8] 4.69 µM | [4] 5.26 µM | [9] 5.44 µM

NC(=O)Nc1sc(-c2ccc(F)cc2)cc1C(N)=O
active: [5] 0.685 µM | [6] 0.469 µM | [7] 4.69 µM | [2] 2.35 µM | [3] 5.41 µM | [4] 1.18 µM

O=C(Nc1ccc(Oc2ccnc3[nH]ccc23)c(F)c1)c1cccn(-c2ccc(F)cc2)c1=O
inactive: [5] | [7] | [3] | [4] | [9]
active: [2] 20.9 µM

CON=C(C(=O)N[C@@H]1C(=O)N2C(C(=O)O)=C(CSC(=O)c3ccco3)CS[C@H]12)c1csc(N)n1
active: [3] 13.6 µM
inactive: [6] | [7] | [2] | [4] | [9]

CN[C@H]1[C@@H](O)[C@@H]2O[C@@H]3O[C@H](C)CC(=O)[C@]3(O)O[C@@H]2[C@@H](NC)[C@H]1O
active: [5] 9.68 µM | [6] 8.33 µM | [7] 2.96 µM | [2] 1.87 µM | [3] 6.07 µM | [8] 1.87 µM | [4] 0.166 µM | [9] 1.09 µM

CC(=O)O[C@@]12CO[C@H]1C[C@H](O)[C@@]1(C)C(=O)[C@H](O)C3=C(C)[C@@H](OC(=O)C(O)[C@@H](NC(=O)OC(C)(C)C)c4ccccc4)C[C@@](O)([C@@H](OC(=O)c4ccccc4)[C@@H]21)C3(C)C (stereo not given in full)
inactive: [7] | [3]
active: [1] 0.001 µM

c1cncc(CN2CCC(n3ncc4c(N5CCOCC5)nc(-c5ccc6[nH]ccc6c5)nc43)CC2)c1
inactive: [7]
active: [5] 7.69 µM | [6] 4.69 µM | [3] 19.2 µM | [8] 6.62 µM | [4] 14.8 µM | [9] 13.7 µM

CCCc1nc(C(C)(C)O)c(C(=O)O)n1Cc1ccc(-c2ccccc2-c2nn[nH]n2)cc1
inactive: [5] | [6] | [7] | [2] | [4] | [9]

CC(=O)O[C@H]1C[C@@H]2CC[C@H]3[C@H]4C[C@H]([N+]5(C)CCCCC5)[C@@H](OC(C)=O)[C@@]4(C)CC[C@@H]3[C@@]2(C)C[C@H]1N1CCCCC1
inactive: [5] | [7] | [2] | [3] | [8] | [4] | [9]

CC(C)c1cc(C(C)C)c(CC(=O)NS(=O)(=O)Oc2c(C(C)C)cccc2C(C)C)c(C(C)C)c1
active: [5] 24.3 µM | [6] 14.8 µM | [2] 18.7 µM | [8] 16.6 µM
inactive: [7] | [3]

CC(=CC(=O)Nc1ccccc1C(=O)O)c1ccc2ccccc2c1
inactive: [7] | [4]
active: [1] 8.33 µM

CC(C)c1cnn2c(NCc3ccccc3)cc(NCCCCCCN)nc12
active: [5] 24.3 µM | [6] 20.9 µM | [2] 23.5 µM | [8] 18.7 µM | [4] 18.7 µM | [9] 27.3 µM

CC(Cc1ccc(O)c(O)c1)(NN)C(=O)O (stereo not given)
inactive: [7] | [2] | [3] | [9]

C=C(C)[C@@H]1CC[C@]2(C(=O)O)CC[C@]3(C)[C@H](CC[C@@H]4[C@@]5(C)CC[C@H](O)C(C)(C)[C@@H]5CC[C@]43C)[C@@H]12
inactive: [5] | [7] | [3] | [8] | [4]
active: [2] 18.7 µM

Nc1nc(=O)n([C@H]2C[C@H](O)[C@@H](CO)O2)cc1F
active: [6] 3.72 µM
inactive: [7] | [2] | [3] | [8]

C[N+](C)([O-])CCNc1ccc(NCC[N+](C)(C)[O-])c2c1C(=O)c1c(O)ccc(O)c1C2=O
inactive: [5] | [7] | [2]

O=C(NCc1ccccc1)[C@H](Cc1ccccc1)NC(=O)[C@@H]1O[C@@H]1C(=O)NCCc1ccc(O)cc1
inactive: [6] | [7] | [4] | [9]
active: [2] 23.5 µM | [3] 21.5 µM

CC[C@H](CC[C@@H](C)[C@H]1CC[C@H]2[C@@H]3CC=C4C[C@@H](O)CC[C@]4(C)[C@@H]3CC[C@]12C)C(C)C
inactive: [5] | [6] | [7] | [2] | [4] | [9]

CN(C)CC(=O)N1CCC(c2ccc(NC(=O)c3ncc(C#N)[nH]3)c(C3=CCCCC3)c2)CC1
active: [6] 23.5 µM | [2] 18.7 µM | [3] 1.21 µM | [8] 18.7 µM | [4] 16.6 µM | [9] 30.6 µM

COC(=O)[C@@H]1[C@H]2C[C@@H]3c4[nH]c5ccccc5c4CCN3C[C@@H]2CC[C@@H]1O
active: [1] 2.96 µM
inactive: [6] | [7] | [2] | [3] | [4] | [9]

CC(C)Oc1ccc(C(=O)N[C@H](CNC(=O)CN(C)C)Cc2ccc(-c3cn4cccc([C@H](C)O)c4n3)cc2)cc1Cl
inactive: [7]
active: [1] 0.148 µM | [6] 0.372 µM | [2] 0.332 µM | [3] 15.2 µM | [4] 1.05 µM

CC[C@H]1OC(=O)[C@H](C)[C@@H](O[C@H]2C[C@@](C)(OC)[C@@H](O)[C@H](C)O2)[C@H](C)[C@@H](O[C@@H]2O[C@@H](C)C[C@H](N(C)C)[C@@H]2O)[C@](C)(O)C[C@@H](C)C(=O)[C@H](C)[C@@H](O)[C@]1(C)O
inactive: [5] | [6] | [7] | [2] | [3] | [4] | [9]

CCCCCCCN(CC)CCCC(O)c1ccc(NS(C)(=O)=O)cc1 (stereo not given)
inactive: [5] | [7] | [3] | [8] | [9]

C[C@H](NC(=O)[C@@H](O)c1cc(F)cc(F)c1)C(=O)N[C@@H]1C(=O)N(C)c2ccccc2-c2ccccc21
inactive: [5] | [7] | [4] | [9]

CCNC(=O)c1cc2c(-c3cc(OCCN4CCCC4)c(Cl)cc3Cl)nc(N)nc2s1
inactive: [7] | [9]
active: [1] 2.64 µM | [6] 0.935 µM | [2] 3.72 µM | [3] 3.04 µM | [8] 2.64 µM

C=C1C(=O)O[C@H]2[C@@H]1CCC(C)=CCC[C@@]1(C)O[C@@H]21
active: [1] 7.43 µM | [6] 5.26 µM | [2] 3.32 µM | [3] 24.1 µM | [8] 8.33 µM | [4] 7.43 µM | [9] 21.7 µM

CC(C(C)N1CC(=O)NC(=O)C1)N1CC(=O)NC(=O)C1 (stereo not given)
inactive: [7] | [3] | [9]
active: [1] 0.743 µM | [6] 0.264 µM | [4] 0.743 µM

Cc1cc(O)c2c(c1)C(=O)c1cccc(O)c1C2=O
inactive: [5] | [7] | [3] | [8] | [4]

CCCCOc1ccc(C(=O)Nc2ccc(F)cc2F)cc1
inactive: [5] | [6] | [7] | [2] | [4] | [9]
